An excerpt weighted towards active compounds, which were near 19% of everything screened.
HT1080 IDH1KD tx = HT-1080 IDH1 knockdown cell toxicity (counter line) | HT-1080 IDH1 knockdown viability, ATP luminescence, 48 h | Potency, µM (series often up to 46.1 µM), inactives show at the top dose activity, negative = toxicity, usual class: cytotoxic | actives 2% (n = 360,000);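 also: potency is read from the fitted curve at half-maximal effect; 0% = DMSO wells and -100% = cell-free medium wells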
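Using the IDH1-knockdown HT-1080 line run in the same batch and compound series as the NT line, viability after 48 h at 37 °C was determined by CellTiter-Glo luminescence and expressed as % activity.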
DT40 TDP1 no CPT = qHTS for Inhibitors of human tyrosyl-DNA phosphodiesterase 1 (TDP1): qHTS in cells in absence of CPT | DT40 Tdp1-/- hTDP1 cells, no CPT, ATP luminescence, 48 h | Potency, µM (top dose mostly 46.2 µM), without a hit: at the top dose activity change, negative = growth inhibition, hits mostly inhibitors | actives 15% (n = 420,000); also: potency is read from the fitted curve at half-maximal effect; nearly all actives have a fitted effect of over 55% in size
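Chicken DT40 Tdp1-/- cells complemented with human TDP1, screened without camptothecin (DMSO vehicle only), 400 cells/well. Compounds pin-transferred, cells incubated at 37 °C for at least 48 hr. Growth read as ATP-dependent luminescence (CellTiter-Glo, 30 min at RT).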
IL-1B inflam inh = inhibitors of inflammasome signaling (IL-1 beta secretion); THP-1 LPS/ATP IL-1B secretion, AlphaLISA, 16 h; hits give low values; activity change, % at 57.5 µM; actives 4.7% (n = 360,000); in the data active = activity change below about -50%; inconclusive = mostly about -30% to -49%
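THP-1 cells pretreated 1 hr with compounds (up to 57.5 uM final), then stimulated with LPS (250 ng/mL final) plus ATP (1.25 mM final); secreted IL-1B measured by AlphaLISA after 16 hr, decreased signal indicating inhibition.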
TDP1 cell CPT = growth inhibition of DT40 Tdp1-/-;hTDP1 cells with camptothecin (screen for TDP1 inhibitors); Potency, µM (doses to about 46.2 µM), without a hit: top-dose activity change, negative = growth inhibition, actives largely listed as inhibitors; actives 12% (n = 420,000); chicken DT40 Tdp1-/-;hTDP1 cells + 20 nM CPT, ATP luminescence, 48 h; AID 686979; also: potency is read from the fitted curve at half-maximal effect; nearly all actives have a fitted effect of over 55% in size
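Chicken DT40 Tdp1-/- cells stably complemented with human TDP1 were seeded at 400 cells/well in medium containing 20 nM camptothecin, exposed to pin-transferred compounds, and grown at 37 °C for at least 48 hr. Viability was read as ATP luminescence.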
HT1080NT lethal = kills 2HG-producing HT-1080-NT fibrosarcoma cells | HT-1080-NT fibrosarcoma viability, CellTiter-Glo ATP luminescence, 48 h | Potency, µM (top dose mostly 46.1 µM), for the others: at the highest dose activity, negative = less viability, usual class: cytotoxic | actives 1.6% (n = 360,000);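 also: NT is the 2HG producing partner of a matched IDH1 knockdown line; potency is read from the fitted curve at half-maximal effect; 0% = DMSO-treated cells and -100% = media-only wells without cells; nearly all actives have a fitted effect of over 55% in size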
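Fibrosarcoma NT cells, 750 per well in 5% FBS RPMI, were exposed to compound for 48 hours. Viability: CellTiter-Glo luminescence.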
Starred values were filed as active, the others as inactive; ? = inconclusive; . = no result shown; [ ] = another dose, or the depositor's remark. Unless noted, calls follow the shape of the dose curve; as a rule, active = well fitted curve in the direction sought with a large enough effect; inconclusive = small, poorly fitted or top-dose-only effect, or another doubt; inactive = no such curve, though single readings can be large; an effect the other way counts as inactive or inconclusive. Unless noted, % is scaled to controls: 0 for no effect and ±100 for the full control effect.

SMILES | HT1080 IDH1KD tx | DT40 TDP1 no CPT | IL-1B inflam inh | TDP1 cell CPT | HT1080NT lethal
CC(=O)N1CCN(c2ccc(NC(=O)c3cc(Cl)ccc3Cl)cc2)CC1 | -6% | -14% | -63* | -29% | 0%
COC(=O)c1c(C)[nH]c(C(=O)OC(C)C(=O)NC2CCCCC2C)c1C (stereo unspecified) | -13% | ? | 0 | 12µM* | -13%
Cc1ccc(C(=O)Nc2ccc(Br)cc2)cc1S(=O)(=O)Nc1ccccn1 | -13% | -20% | 13 | -25% | -6%
Cc1cc(C)nc(-n2nc(C)cc2NC(=O)c2ccc(S(=O)(=O)N3CCOCC3)cc2)n1 | 0% | -24% | 11 | -30% | 27%
CCCCCCSc1ccc(-c2nc3ccc(Cl)cn3c2NC2CCCCC2)cc1 | 11% | ? | -2 | 26µM* | 19%
O=C(CN1c2cccc3cccc(c23)S1(=O)=O)N1CCN(c2ccc(F)cc2)CC1 | -1% | -16% | ? | -26% | -6%
Cc1c(NS(=O)(=O)c2cc(Br)cc3c2N(C(=O)C2CC2)CC3)c(=O)n(-c2ccccc2)n1C | 22% | ? | 1 | -11% | 17%
Cc1noc(C(=O)Nc2cccc(O)c2)c1Cl | -4% | -17% | 0 | -18% | -16%
COc1ccccc1CCNC(=O)c1cccc(NC(=O)CC2SC(N3CCCCC3)=NC2=O)c1 (stereo unspecified) | 3% | ? | -12 | ? | -6%
Cc1ccccc1C(=O)NC(=S)Nc1ccc(S(=O)(=O)N(C)c2ccccc2)cc1 | -1% | 23µM* | -2 | 23µM* | 3%
CCCOc1ccc(C(=O)NNC(=S)NC(=O)c2cccs2)cc1 | 21µM* | 18µM* | 55 | 23µM* | ?
CCOC(=O)C1(C)NC(c2ccc(N(C)C)cc2)C2C(=O)N(c3ccc(OC)cc3)C(=O)C21 (stereo unspecified) | 16% | -13% | -14 | 9% | ?
Cc1nc(-c2ccc(Cl)cc2)sc1CCNC(=O)c1ccco1 | . | 18µM* | . | 21µM* | .
CC1(C)OC2OC(C(=O)N/N=C/c3cc(Br)ccc3O)C3OC(C)(C)OC3C2O1 (stereo unspecified) | ? | 15µM* | 0 | 15µM* | -19%
Cc1sc2ccc3sccc3c2[n+]1C | -18% | 21µM* | -95* | 8.2µM* | 5%
C/C(Cl)=C\Cn1c(NCCc2ccccc2)nc2c1c(=O)n(C)c(=O)n2C | 12% | 0.82µM* | -52* | 0.65µM* | -1%
CC(=O)NC(C)(c1ccccc1)c1nc(-c2ccc(F)c(Cl)c2)cs1 (stereo unspecified) | ? | 23µM* | -13 | 15µM* | -22%
Cc1ccc(S(=O)(=O)N2CCSC2)cc1C | -13% | ? | -7 | -29% | -1%
CCOC(=O)C1CCCN(C(c2ccccn2)c2c(C)[nH]c3ccccc23)C1 (stereo unspecified) | 16% | 0% | 0 | 9% | -6%
COc1cccc(CN2C(=O)NC(C)(C3CCN(Cc4cccc(O)c4)CC3)C2=O)c1OC (stereo unspecified) | . | -26% | . | -21% | .
O=C(CCc1ccc(S(=O)(=O)N2CCOCC2)cc1)Nc1nc(COc2ccccc2)cs1 | ? | ? | ? | 15µM* | ?
Cc1cccc(NC(=O)C(=O)NCCc2csc(-c3ccc(C(F)(F)F)cc3)n2)c1C | . | -26% | . | -27% | .
CCc1nc(SCC(=O)N2CCCC2)c2ccccc2n1 | -29% | -10% | -94* | -1% | 11%
CC1(C)CC(Cc2ccc(C(=O)c3ccccc3)cc2)N(C(=O)OC(C)(C)C)N1 (stereo unspecified) | -3% | 4.1µM* | -3 | 6.5µM* | -11%
CCOC(=O)C1CCN(c2nc3ccccc3nc2C(C#N)C(=O)OCCOC)CC1 (stereo unspecified) | 16% | ? | -10 | ? | 11%
O=C(Nc1nc(OCCN2CCCC2=O)cnc1/C=C\c1ccccc1)c1cc2ccccc2s1 | 5% | ? | -19 | 29µM* | 0%
CCCOc1ccc(-c2cn3ccccc3n2)cc1[N+](=O)[O-] | -13% | 15µM* | -24 | ? | -7%
